# Only some compounds are listed: those with a hit (about 8% of all), similar ones and a draw of the others.
# MARV entry inh: inhibitors of Marburg virus binding or entry into cells | Marburg virus pseudotype entry/binding inhibition, cell-based | Potency, µM (top dose mostly 49.2 µM), hits mostly inhibitors | actives 6.5% (n = 18,000)
# LASV entry inh: blocks Lassa virus binding or cell entry; Lassa virus pseudotyped entry inhibition, cell-based qHTS; Potency, µM (highest dose often 49.2 µM), actives largely listed as inhibitors; actives 4.1% (n = 18,000)
# Hits are given with their value; – = inactive; ? = inconclusive; · = no result given; ! = repeats disagree; [ ] = dose if it differs, or a comment. Calls follow the shape of the full dose curve; tested in HEK293 cells.
SMILES,MARV entry inh,LASV entry inh
c1ccc(-c2nc(-c3cccc4ccccc34)c(Nc3ccc4ccccc4c3)o2)cc1,–,–
CCCCCC(=O)N1C[C@@H](n2cc(-c3ccc(F)cc3)nn2)[C@H](O)C[C@H]1c1ccc(OC)cc1,–,·
C=CCC12OC3(OC)CC1[C@H](C)[C@@H](c1ccccc1)C2[C@@]3(C)O (some centres not stated),–[8.59 µM],–[8.59 µM]
CCN(CC)CCCN=C1NC(c2cccc(C(F)(F)F)c2)C(C(=O)OC)=C(C)N1CC (configuration not stated),–[8.59 µM],–[8.59 µM]
COc1cccc([C@@H]2Oc3ccc(Br)cc3C(=O)[C@@H]2OC(=O)N[C@H]2CCCc3ccccc32)c1,–[8.59 µM],–[8.59 µM]
CCN(CC)CCCC(C)Nc1c2ccc(Cl)cc2nc2ccc(OC)cc12 (configuration not stated),1.12µM,?
Oc1cc[c]([Hg][Cl])cc1,3.55µM,4.47µM
CCOC(=O)CCN1C(=O)[C@@H]2[C@H]3[C@H](O)[C@H](O)CC(=NO[C@@H]4O[C@H](COC(C)=O)[C@@H](OC(C)=O)[C@H](OC(C)=O)[C@@H]4OC(C)=O)[C@H]3CC[C@H]2C1=O,–[8.59 µM],–[8.59 µM]
CCCCCCCc1cc2ccc(F)cc2c2c(C(=O)OC)c(C(=O)OC)c(C(=O)OC)n12,?,–[8.59 µM]
C[C@]12CC[C@H]3[C@@H](CCC4=CC(=O)CC[C@@]43C)[C@@H]1CC[C@H]2O,–,–
CCCCCC(=O)N1C[C@H](n2cc(C3CC3)nn2)[C@@H](O)C[C@H]1c1ccc(Cl)cc1,–,?
C=C1C(=O)O[C@@H]2C3OC3(C)CC/C=C(\C)CC[C@@H]12 (some centres not stated),–,–
O=C1C[C@@H](c2ccccc2)[C@H](c2ccc(Br)cc2)O1,–[8.59 µM],–[8.59 µM]
COc1cccc([C@@H]2Oc3ccc(Br)cc3C[C@@H]2OC(=O)N[S+](=O)([O-])c2ccc(C)cc2)c1,–[8.59 µM],–[8.59 µM]
CC(C)(c1ccc(OCC2CO2)cc1)c1ccc(OCC2CO2)cc1 (configuration not stated),7.1µM!,8.9µM!
COc1ccc2c(c1)[C@@]1(OCCC=C[C@@H]1C)C(=O)N2CC1CC1,–[8.59 µM],–[8.59 µM]
CCC(C)c1cc([N+](=O)[O-])cc([N+](=O)[O-])c1OC(=O)OC(C)C (configuration not stated),?,18µM
CCOc1ccc2nc3cc(N)ccc3c(N)c2c1,–,–
C[C@@H]1C=CCC(=O)N[C@@H](c2cccc(Br)c2)[C@H](C)C=CCC(=O)N[C@@H]1c1cccc(Br)c1,?,–[8.59 µM]
C=C1C(=O)O[C@@H]2[C@H]3O[C@]3(C)CC/C=C(\C)CC[C@@H]12,3.98µM,4.47µM
C=CC1CC2C=CCOP(=S)(O1)O2 (configuration not stated),–,–
COc1ccc(CN(C2CCCC2)S(=O)(=O)c2ccccc2Br)cc1,?,–
CN(C)[C@H]1CCN([C@H]2C[S+](=O)([O-])N[C@H]2COCc2ccccc2)C1,–,–
CC12C=C(C=Cc3ccc(Br)cc3)C(C)(C1)C(c1ccc(Br)cc1)CC2=O (configuration not stated),–[8.59 µM],·
CN1CCN2c3ccccc3Cc3ccccc3C2C1 (configuration not stated),35µM,?
SMILES,MARV entry inh,LASV entry inh
CSC[C@H]1CN(CCc2ccccc2)C(=O)[C@H]1CC(=O)Nc1ccccc1,–,–
COc1cc(NC(C)CCCN)c2ncccc2c1 (configuration not stated),?,–
CC(=O)C1CC[C@H]2C3CC[C@@H]4CC(O)CC[C@@]4(C)C3CC[C@]12C (some centres not stated),?,–
O=C(Nc1cccc(Cl)c1)OCC#CCCl,11.2µM,–
Cc1ccccc1-c1nc(NCCN2CCOCC2)c2ccccc2n1,–,–
COC(=O)C1=C(C(=O)OC)[C@@H]2N(Cc3ccccc3)c3ccccc3[C@@]23CCC(=O)N(CC2CCCCC2)C3=N1,–[8.59 µM],–[8.59 µM]
CC(C)[C@@H](OCc1ccccc1)[C@H](C)C=NO[C@H](C)c1cn([C@H](CO)Cc2ccccc2)nn1,–[8.59 µM],–[8.59 µM]
O=C(NCC1Cc2cccc(-c3cnccn3)c2O1)c1ccc(F)c(Cl)c1 (configuration not stated),11.2µM,–
CC[C@@H](C(=O)[C@@H](C)[C@@H](O)[C@H](C)CCc1ccc(C)c(O)c1C(=O)O)[C@H]1O[C@](CC)([C@H]2CC[C@](O)(CC)[C@H](C)O2)C[C@@H]1C,–,11µM
CC(C)ON(CC(=O)NO)S(=O)(=O)c1ccc(-c2ccccc2)cc1,–,–
C[C@]12O[C@H](C[C@]1(O)CO)n1c3ccccc3c3c4c(c5c6ccccc6n2c5c31)CNC4=O,1µM,11µM
C=CCOC(=O)N[C@H](C(C(=O)OC)=C(C)NCc1ccccc1)c1cccc(C(F)(F)F)c1,–[8.59 µM],–[8.59 µM]
O[C@@H]1CO[C@@H](C=Cc2ccccc2)[C@H]1OCc1cccc(Br)c1,–[8.59 µM],·
CC(C)C[C@@H](NC(=O)[C@@H](O)[C@H](N)Cc1ccccc1)C(=O)O,–,–
COc1cc(/C=C/C(=O)CC(=O)/C=C/c2ccc(O)c(OC)c2)ccc1O,?,32µM!
COC[C@H](c1ccc(C(F)(F)F)cc1)N1CCN(C2(C)CCN(C(=O)c3c(C)ncnc3C)CC2)C[C@H]1C,–,–
O=C(NCC1CC1)c1ccc(-c2cccc(C(=O)NC3CC3)c2)cc1,–,–
CC(C)OC(=O)c1cc2c(OCC(O)CNC(C)(C)C)cccc2[nH]1 (configuration not stated),35µM,–
COC(=O)c1cc2c(s1)-c1ccccc1OC2,–,–
COc1ccc([C@]23Cc4ccccc4[C@H](O2)C2=C(CC4(CCCCC4)OC2=O)O3)cc1,–[8.59 µM],–[8.59 µM]
CCc1cc2c(nc1CC)CCN(CCC(C)=NO[C@@H]1O[C@H](COC(C)=O)[C@@H](OC(C)=O)[C@H](OC(C)=O)[C@@H]1OC(C)=O)C2,–[8.59 µM],–[8.59 µM]
C[C@H]1C[C@H](C)C(=O)[C@@H]([C@H](O)CC2CC(=O)NC(=O)C2)C1,?,3.2µM
C#CCCCON=C1C[C@@H](O)[C@H](O)[C@H]2[C@@H]3C(=O)N(Cc4ccc5c(c4)OCO5)C(=O)[C@@H]3CC[C@H]12,?,–[8.59 µM]
CCOC(=O)CN1C(=O)[C@@]2(CC(C)=C[C@@H](COCc3ccccc3)O2)c2ccccc21,–[8.59 µM],·
CCN1C(=O)NC(c2cccc(F)c2)C(C(C)=O)=C1C (configuration not stated),?,–[8.59 µM]
Cc1cccc2c(Nc3ccc4c(c3)OCO4)nc(CN3CCC(N4CCCCC4)CC3)nc12,10µM,22µM
CC(=O)N[C@@H](CC(C)C)C(=O)N[C@@H](CC(C)C)C(=O)N[C@H](C=O)CCCN=C(N)N,0.11µM,–
COCOCCn1cc(CN2CCS(=O)(=O)N(Cc3ccc(-c4cccc(N(C)C)c4)cc3)C(C)C2=O)nn1 (configuration not stated),–,–

# Screening data deposited in PubChem BioAssay by National Center for Advancing Translational Sciences (NCATS).
